# Pf growth 96h – P. falciparum growth inhibition at 96 hour, primary screen for plastid delayed-death inhibitors | 6.9% of 320,000 active | Potency, µM (top dose mostly 28.7 µM), without a hit: at the top dose activity change, negative = inhibition, most hits filed as inhibitors | AID 504834 | P. falciparum luciferase reporter growth, 96 h; also: potency is read from the fitted curve at half-maximal effect
#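 Compounds incubated with erythrocytes infected by luciferase-expressing P. falciparum (2% hematocrit, 0.05% parasitemia final) for 96 hours, 37 C in 5% CO2. Growth inhibition scored as decreased luciferase luminescence.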
# HCMV antiviral – blocks human cytomegalovirus replication. 4.5% of 410,000 active. AID 1259415. activity change, negative = inhibition, % at 57.5 µM. HFF cells, HCMV-luciferase reporter, 72 h; hits give low values; in the data active = activity change below about -60%; inconclusive = no clear call, values can overlap the other calls; inactive = above about -39%
#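 Two-dose cell screen: HFF monolayers treated with compounds and infected with luciferase-expressing HCMV at 1 PFU/cell, 72 h at 37C, then lysed for luciferase measurement.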
# Pf growth 48h – P. falciparum growth inhibition at 48 hours (one generation); P. falciparum luciferase growth in erythrocytes, 48 h; AID 504832; Potency, µM (top dose mostly 28.7 µM), for inactives: top-dose activity change, negative = inhibition, most hits filed as inhibitors; 5.9% of 310,000 active; also: potency is read from the fitted curve at half-maximal effect
#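 Cell-based growth assay: transgenic P. falciparum expressing firefly luciferase, cultured in red cells within RPMI 1640 containing 0.5% w/v Albumax, 24 mM bicarbonate and gentamycin. A drop in luciferase activity indicates inhibition.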
# Sm TGR inh – blocks Schistosoma mansoni thioredoxin glutathione reductase. purified TGR, DTNB reduction, TNB absorbance 405 nm. Q962Y6. Potency, µM (titrated, usually from 114 µM), inactives show at the top dose activity change, negative = inhibition, actives largely listed as inhibitors. 3% of 360,000 active; also: potency is read from the fitted curve at half-maximal effect; nearly all actives have a fitted effect of over 60% in size
#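 Kinetic colorimetric format: TGR-catalysed, NADPH-driven DTNB reduction monitored via TNB absorbance. Enzyme dispensed at 20 nM; compound exposure 15 min at room temperature before reaction start.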
# Giardia FBPA inh – blocks Giardia fructose-bisphosphate aldolase activity; A8B2U2; purified Giardia FBPA; Potency, µM (top dose mostly 59.6 µM), inactives show at the top dose activity, negative = inhibition, hits mostly inhibitors; 0.71% of 290,000 active; AID 2451; also: potency is read from the fitted curve at half-maximal effect; nearly all actives have a fitted effect of over 55% in size
# Target sequence (A8B2U2 whole entry, looked up): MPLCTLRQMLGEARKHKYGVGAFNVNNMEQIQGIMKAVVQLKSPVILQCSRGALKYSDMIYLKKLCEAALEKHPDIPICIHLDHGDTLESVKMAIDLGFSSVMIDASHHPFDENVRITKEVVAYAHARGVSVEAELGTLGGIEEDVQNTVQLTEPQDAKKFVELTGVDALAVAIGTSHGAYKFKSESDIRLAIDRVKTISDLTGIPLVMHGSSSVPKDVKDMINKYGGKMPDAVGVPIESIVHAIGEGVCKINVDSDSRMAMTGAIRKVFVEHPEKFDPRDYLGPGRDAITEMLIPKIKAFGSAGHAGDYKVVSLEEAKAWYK
#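 Giardia FBPA (40 nM reagent) was preincubated 10 min at RT with compound (up to 57.5 uM final), then substrate plus GAPDH/TPI/NAD/arsenate coupling system with diaphorase/resazurin was added; resorufin fluorescence (525/598 nm) was read after 20 min.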
# An asterisk follows results filed as active; ? = inconclusive; · = no result shown; + = active, no number; [ ] = another dose, or the depositor's remark. Only some compounds are listed: those with a hit (about 14% of all), similar ones and a draw of the others. Unless noted, calls follow the shape of the dose curve; as a rule, active = well fitted curve in the direction sought with a large enough effect; inconclusive = small, poorly fitted or top-dose-only effect, or another doubt; inactive = no such curve, though single readings can be large; an effect the other way counts as inactive or inconclusive. % is scaled to controls: 0 for no effect and ±100 for the full control effect.
SMILES,Pf growth 96h,HCMV antiviral,Pf growth 48h,Sm TGR inh,Giardia FBPA inh
Cn1c(=O)oc2cc(S(=O)(=O)NCc3ccco3)ccc21,?,-6.9,·,?,2.8%
CCN(c1cc(C)cc(C)c1)S(=O)(=O)c1nnc(NC(=O)C(C)(C)C)s1,26.6%,-67.2*,?,5.1%,-2.7%
COc1ccc(C2(CO)OC(CO)C(O)C2O)cc1 (stereo unspecified),·,31.4,·,·,·
Cc1ccc(S(=O)(=O)N(C)c2ccc(C(=O)NCC(c3cccs3)N3CCOCC3)cc2)cc1 (stereo unspecified),10.4µM*,-3.8,?,1.9%,·
Cc1csc(N/N=C/c2ccc([N+](=O)[O-])cc2)n1,?,-15.5,67.0%,2.3%,-16.5%
CCOC(=O)N1CCN(C2CC(=O)N(c3ccccc3)C2=O)CC1 (stereo unspecified),3.0%,-8.9,4.6%,0.0%,2.6%
COc1ccc(OCC(O)CN(C)C(=O)/C=C/c2cccc([N+](=O)[O-])c2)cc1 (stereo unspecified),?,-78.0*,19.4%,·,-2.4%
CCc1nc2c(OCCC3CCCCC3)cccn2c1N(C)C(=O)c1ccc(OC)cc1,·,3.6,·,·,·
Cc1ccc2c(c1)C1CN(C)CCC1N2C(=O)c1cccc(S(=O)(=O)N2CC(C)CC(C)C2)c1 (stereo unspecified),13.1µM*,-24.0,?,0.0%,-10.7%
CCOC(=O)N1CCN(C2CC(=O)N(c3ccc(Cl)c(Cl)c3)C2=O)CC1 (stereo unspecified),84.4%,-19.5,13.7%,20µM*,2.5%
Cc1cc(N/C=C/C(=O)c2cccs2)ccc1F,25.4%,-101.2*,367.3%,-6.0%,-7.6%
Cn1ncc2c(Nc3cccc(Cl)c3)nc(Nc3cccc(Cl)c3)nc21,2.94µM*,-66.3*,1.65µM*,-0.2%,-11.4%
COc1ccc(N2CCN(C(=O)CSc3nnc4c(C)cc5cc(C)ccc5n34)CC2)cc1,53.3%,-30.2,-9.0%,5.5%,-5.8%
COC(=O)Nc1nc2ccccc2[nH]1,·,63.7,·,·,·
CCc1ccc(CNC(=O)C2CCCN(c3nn4cc(-c5ccc(F)cc5)nc4s3)C2)cc1 (stereo unspecified),·,+,·,7.4%,·
COc1ccc(C(=O)Nc2ccc(OCc3cc(=O)n4ccccc4n3)cc2)cc1,·,11.3,·,6.5%,·
Cn1ncc2c(Nc3ccc(Br)cc3)nc(Nc3ccc(Br)cc3)nc21,9.28µM*,-35.4,2.08µM*,3.5%,0.8%
N#CCCN(C(=O)COC(=O)CCN=C1NS(=O)(=O)c2ccccc21)c1ccc(F)cc1,9.6%,-8.8,-5.0%,2.9%,·
Cc1noc(/C=C/N(C)C)c1S(=O)(=O)N1CCC(C(=O)O)CC1,9.2%,-69.2*,0.1%,5.4%,2.9%
O=C(CSc1nc2ccccc2c(=O)n1CCCN1CCOCC1)NCCc1ccccc1,·,-16.9,·,·,·
CCCN(CCC)CCNC(=O)c1cc(Sc2ccc(Cl)cc2)nc2ccccc12,·,15.1,·,8.5%,·
Cc1cccn2c(=O)c(/C=C(\C#N)C(N)=O)c(N3CCN(c4ccccc4)CC3)nc12,?,?,?,-8.6%,-5.1%
COc1ccc(/C=C/C2=C[C@]3(C)C[C@]2(C)[C@H](c2ccc(OC)cc2)CC3=O)cc1,·,·,·,·,6.2%
O=C(C1CC(=O)N(c2ccc(F)cc2)C1)N1CCN(c2ccc(F)cc2)CC1 (stereo unspecified),?,0.3,-3.5%,-1.2%,·
CC(c1ccccc1)C1C(C#N)=C(N)OC2=C1C(=O)CC(C)(C)C2 (stereo unspecified),?,-64.8*,-9.2%,-25.6%,1.3%
SMILES,Pf growth 96h,HCMV antiviral,Pf growth 48h,Sm TGR inh,Giardia FBPA inh
Cc1ccc2c(c1)C1CN(C)CCC1N2C(=O)c1cn(-c2ccccc2)nc1-c1ccccc1 (stereo unspecified),?,-10.8,13.1µM*,8.8%,-0.3%
Cn1ncc2c(Nc3ccc(O)cc3)nc(Cl)nc21,82.4%,-7.7,47.6%,-8.9%,7.7%
COc1cccc(/C=N/NC(=O)c2cc3c(OC)cccc3[nH]2)c1O,1.85µM*,-75.0*,?,2.9%,0.2%
Cc1ccc(C23OC(=O)C(C)(C)C2OC(=O)C3(C)C)cc1 (stereo unspecified),13.1µM*,-23.4,9.28µM*,-20.4%,13.6%
CC/C(=N/Nc1cccc(C)c1)c1cnnc(SC)n1,-101.0%,-67.9*,?,1.9%,-4.2%
COc1ccc(NC(=O)CC2C(=O)N(c3ccc(C)cc3)C(=O)N2C2CCCC2)cc1 (stereo unspecified),·,-0.1,·,3.6%,·
CC(C)CN(CC(C)C)CC(O)COc1ccccc1Br (stereo unspecified),3.29µM*,-75.5*,?,1.3%,-14.5%
CCCCN(CCCC)CC(O)COc1ccccc1Br (stereo unspecified),93.1%,-20.0,4.15µM*,-0.8%,-4.0%
COc1ccccc1N1CCN(S(=O)(=O)CCNC(=O)CCc2ccccc2)CC1,·,-85.7*,·,·,·
CCOC(=O)c1ccc(N2C(=O)c3n[nH]c(C)c3C2c2cccc(Br)c2)cc1 (stereo unspecified),·,-32.5,·,-9.6%,·
C#C[C@]1(O)CC[C@H]2[C@@H]3CCC4=CCCC[C@@H]4[C@H]3C(=C)C[C@@]21CC,9.53µM*,·,?,·,·
COc1cccc(N2C(=O)CC(N3CCN(C(=O)c4ccco4)CC3)C2=O)c1 (stereo unspecified),·,10.1,2.3%,?,2.2%
Cc1noc(C)c1S(=O)(=O)N1CCCC(C(=O)NCC2CCCO2)C1 (stereo unspecified),9.28µM*,-13.2,-2.6%,0.0%,5.4%
COc1ccc(C(=O)c2sc3nc(-c4ccc(F)cc4)ccc3c2N)cc1,·,-23.9,·,-4.6%,·
O=C(NCCCN1CCN(c2ccccc2F)CC1)c1ccc2nc(CCc3ccccc3)oc2c1,·,-100.7*,·,?,·
CC(=O)NC(Nc1c(C)n(C)n(-c2ccccc2)c1=O)C(Cl)(Cl)Cl (stereo unspecified),?,5.4,5.2%,39.8µM*,-12.3%
CN(CC(=O)Nc1cccc(F)c1)C(=O)COc1cccc2c1OC(C)(C)C2,?,16.3,?,-19.9%,·
CCC1Sc2ccc(S(=O)(=O)CCC(=O)Nc3cc(C)ccn3)cc2NC1=O (stereo unspecified),-0.5%,-33.8,-8.4%,?,·
COc1ccc2nc(SCC(=O)N3CC(=O)Nc4ccccc43)c(C#N)cc2c1,?,-99.6*,·,-13.0%,-10.7%
COc1cc(C2c3c(n[nH]c3C)C(=O)N2c2ccc(Br)cc2)ccc1O (stereo unspecified),-4.7%[5.75 µM],9.7,36.2%,4.47µM*,7.0%
Cc1ccc(C(=O)N/N=C\c2ccc(-c3ccc([N+](=O)[O-])cc3)o2)cn1,5.8%,16.7,?,-0.4%,3.0%
c1ccc(Nc2ncnc3ccc(-c4ccc5c(c4)OCO5)cc23)cc1,·,·,·,·,-18.5%
